Source: PubChem BioAssay (Buhrlage Lab, Dana-Farber Cancer Institute and Novartis Institutes for BioMedical Research (Cambridge, Mass))
Hits are enriched below; roughly 13% of the tested compounds scored in any of these assays.
USP10 block: human USP10 deubiquitinase inhibition | AID 1645856 | purified USP10, Ub-rhodamine fluorescence, 60 min | Q14694 | inhibition, % at 20 µM | 47,000 tested, 1.1% active
USP30 block: blocks human USP30 ubiquitin-rhodamine cleavage | 47,000 tested, 5.3% active | inhibition, % at 25 µM | purified USP30, Ub-rhodamine cleavage fluorescence | AID 1645860
USP17 inh: blocks human USP17 ubiquitin-rhodamine cleavage; A8MUK1; purified USP17, Ub-rhodamine cleavage fluorescence, 3 h; inhibition, % at 50 µM; 47,000 tested, 6.5% active; AID 1645855
UCHL1 block: inhibitors of human UCHL1 deubiquitinase | 47,000 tested, 0.2% active | AID 1645859 | purified UCHL1, Ub-rhodamine cleavage fluorescence | P09936 | inhibition, % at 20 µM
USP8 inh: inhibitors of human USP8 deubiquitinase. purified USP8, Ub-rhodamine cleavage fluorescence, 30 min. P40818. inhibition, % at 20 µM. 47,000 tested, 4.2% active
USP7 block: inhibitors of human USP7 deubiquitinase; Q93009; purified USP7, Ub-rhodamine cleavage fluorescence; inhibition, % at 20 µM; 47,000 tested, 0.3% active
Large screens that a line does not name were inactive. No stated cut-off is given here; in the data, active means inhibition above about 30%; inactive means the rest.

CC(=O)Nc1cc(-c2cnn(C)c2)cn2c(-c3cnn(C)c3)cnc12	none
CC(OC(=O)c1cccc(N(C)C)c1)C(=O)Nc1sccc1C(N)=O (configuration not stated)	USP8 inh 32
COc1cc(NC(=O)c2ccc3c(c2)OCO3)ccc1-c1cc2ccccc2oc1=O	USP17 inh 47, USP8 inh 69
Cn1c(=O)[nH]c(=O)c2c1nc(N1CCc3ccccc3C1)n2CCSc1nnnn1-c1ccccc1	USP8 inh 86
COc1cccc(CC(=O)N2CCC(c3ccnc4nc(C(F)(F)F)nn34)CC2)c1	none
CSc1cccc(NC(=O)CNC(=O)c2cc3ccccc3o2)c1	USP17 inh 65
COc1cccc2c1OC(C)(C)[C@H]1CC3(CCN(C(=O)COc4cccnc4)CC3)CO[C@H]21	USP8 inh 67
O=C(NCc1ccco1)c1c2c(nc3ccccc13)-c1ccccc1CC2	USP8 inh 54.6
Cc1nnc2ccc(-c3cccc(NS(=O)(=O)c4cccc(F)c4)c3)nn12	none
Cc1noc(C)c1CC(=O)N1CCC[C@@H]2[C@H]1C/C=C/Cc1ccccc1OCC(=O)N2C	none
NC(=O)C1CCN(CCOc2ccc(-c3[nH]ncc3-c3ccc(Cl)cc3)c(O)c2)CC1	USP8 inh 77.4
COc1ccc2c(c1)CCc1c-2n[nH]c1C(=O)N1CCN(c2ncccn2)CC1	none
Cc1nc2cc(-c3nccn3C)nn2c(N2CCC(O)(c3ccccc3F)CC2)c1C	USP17 inh 34
CC(C)(C)c1ccc(C(=O)Nc2ccc([C@@H](O)[C@H]3COCC(=O)N3)cc2)cc1	none
Cc1c(Cl)cccc1NC(=O)CN1c2ccccc2S(=O)(=O)c2ccccc21	none (no result: USP30 block)
CN1CCN(c2ccccc2NC(=O)c2cc3c(s2)-c2ccccc2SC3)CC1	none
COc1ccc(OC)c(C(=O)COC(=O)c2ccc3ccccc3n2)c1	none
CCN1C(=O)c2cc(NC(=O)c3ccc(F)cc3)ccc2Oc2ccccc21	none
Cc1c(CC(=O)N2CCN(c3ncccn3)CC2)c(=O)oc2cc(O)ccc12	USP17 inh 62.6
COc1ccccc1C1=NC(c2ccc(C)cc2)N=C1C (configuration not stated)	USP17 inh 32
Cc1cccc(-n2nnc(C(=O)Nc3ccc(F)cc3)c2C)c1	USP30 block 31.5
Cc1nc(N2CCC(C)CC2)ncc1-c1cc(=O)[nH]c(N2c3ccccc3CC2C)n1 (configuration not stated)	USP8 inh 44.2
O=C(Nc1cccc(C(F)(F)F)c1)c1cc2c(s1)-c1ccccc1OC2	USP30 block 70.2, USP8 inh 71.8 (no result: USP17 inh)
COc1ccc(C2c3c(-c4ccccc4O)n[nH]c3C(=O)N2CCc2ccc(OC)c(OC)c2)cc1 (configuration not stated)	USP8 inh 61.0
C[C@]12C(=O)N(c3ccccc3C(=O)NCCc3ccccc3)C(=O)N1CCc1c2[nH]c2ccccc12	USP17 inh 41
O=S1(=O)NC(=NCCc2ccc(Cl)cc2)c2ccccc21	USP17 inh 35
c1ccc2c(c1)CCN(c1ncnc3c1[nH]c1ccccc13)C2	USP8 inh 43.8
Cc1sc(NC(=O)/C=C/c2ccco2)nc1-c1ccccc1	none
O=C(Nc1cccc(S(=O)(=O)N2CCCC2)c1)c1ccc2c(=O)n3c(nc2c1)CCCCC3	none
COC1=C2C[C@@H](C)C[C@H](OC)[C@H](O)[C@@H](C)/C=C(\C)[C@H](OC(N)=O)[C@@H](OC)/C=C\C=C(/C)C(=O)NC(=CC1=O)C2=O	none
COc1cc([N+](=O)[O-])ccc1NC(=O)COC(=O)Cc1c[nH]c2ccccc12	none
c1cc(-c2nc(-c3ccc4c(c3)nnn4CCN3CCCCC3)no2)ccn1	none
Cc1cc(C)cc(NC(=O)c2cnn(-c3ccccc3)c2-n2cccc2)c1	none
CCc1ccccc1NC(=O)CCc1c(C)nc2c(c1C)c(=O)n(C)c(=O)n2C	none
CC(NC(=O)c1ccc(Oc2ccccc2)cc1)c1ccc(Cl)c(Cl)c1 (configuration not stated)	none
O=C(COc1coc(CN2CCc3ccccc3C2)cc1=O)Nc1ccc(F)cc1	none
N#Cc1ccc(S(=O)(=O)Oc2cccnc2)cc1	none
CCOC(=O)c1cnc(Nc2ccccc2OCC)c2ccccc12	USP8 inh 60.3
CC(=O)c1ccc(NC(=O)COc2coc(CN3CCc4ccccc4C3)cc2=O)cc1	USP17 inh 46.3
COc1ccc(CCNC(=O)CCn2c(=O)c3ccccc3n(Cc3ccc(C)cc3)c2=O)cc1OC	USP30 block 64.4, USP17 inh 43.3
Cc1cc(OCC(=O)Nc2ccc3c(c2)NC(=O)CO3)ccc1Cl	USP10 block 45, USP8 inh 53
COc1ccc(OC)c(NC(=O)C2=C(C)Nc3ncnn3C2c2ccccc2OCc2ccc(C)cc2)c1 (configuration not stated)	USP17 inh 58
Cc1c(C)n(-c2ccccc2)c2ncn(CC(=O)NCc3cccc(F)c3)c(=O)c12	USP30 block 34, USP8 inh 45
Cc1noc(-c2cc(=O)n(CC(=O)NC3CCCC3)c3ccccc23)n1	USP8 inh 35
O=C(Nc1ccc2[nH]c(=O)[nH]c2c1)c1cc2ccccc2o1	USP17 inh 43, USP8 inh 42
CCOc1cccc(-c2noc(-c3nn(-c4ccccc4)ccc3=O)n2)c1	USP30 block 93, USP17 inh 52, USP8 inh 93
CCc1csc(-c2cn(CC(=O)Nc3cc(C)ccc3C)cn2)n1	USP17 inh 48.9, USP8 inh 38.7
O=S(=O)(Nc1ccc2[nH]ncc2c1)c1ccc(Cl)cc1F	USP8 inh 37
CC(NC(=O)c1cccnc1)c1nc2ccccc2[nH]1 (configuration not stated)	none
COc1cc2c(cc1NC(=O)c1ccc([N+](=O)[O-])cc1Cl)CCCC2	none
COc1ccc(NC(=O)Cn2c(=O)n(-c3ccc(Cl)c(Cl)c3)c(=O)c3c4c(sc32)CCCC4)c(OC)c1	none
N#Cc1ccc(CC2(Cc3ccc(C#N)cc3)C(=O)N(Cc3ccccn3)C(=O)c3ccccc32)cc1	USP30 block 44.5
COc1cc(C2CCN(C(=O)c3cccc(C)c3)CC2)on1	none
CC(C)c1nc2sc3c(=O)n(CCc4ccccc4)cnc3c2c2c1COC(C)(C)C2	none
O=C(CSc1nnnn1-c1ccccc1)Nc1ccccc1	USP30 block 46.0, USP17 inh 50.8
CCOC(=O)c1cnc2c(cnn2C)c1NCc1ccc(OC)cc1	none
